# PubChem BioAssay (NCATS)
# Active and inactive are the calls of the source. Calls follow the shape of the dose curve; as a rule, active = well fitted inhibition curve with a large enough effect; inconclusive = small, poorly fitted or top-dose-only effect; inactive = no such curve, though single readings can be large or run the other way.
# Test: qHTS assay for measurement of the activity of small molecule inhibitors on Zika virus induced Caspase-3 activity in human astrocytoma cells (AID 1224859)
# Details: SNB-19 ZIKV-induced caspase-3/7, luminescence, 6 h; series mostly up to 45.7 µM
# Text: National Center for Advancing Translational Sciences [NCATS]
# Johns Hopkins University School of Medicine
# Increase in the Caspase-3 activity indicates an activation of apoptosis cell death pathway caused by Zika virus infection in certain types of neuronal cells including human neural progenitor cells (hNPCs), astrocytes, and astrocytoma cell line (SNB-19). This cell-based caspase-3 activity assay measures the increased caspase-3 activity in the astrocytoma cell line (SNB-19) after a 6-hour Zika virus infection with a luminescence readout. A decrease in the luminescence signal in this assay by small molecule treatment indicates an inhibitory effect of that small molecule on the Zika virus induced caspase-3 activity that may correlate with its effect on reduction of Zika virus caused cell death.
# The medium for SNB-19 cells is composed of RPMI 1640 (ATCC, Cat.# 30-2001), 10% fetal bovine serum (FBS) (GE healthcare Life Sciences, Cat.# SH30071.03), and 1% Pen/Strep (Gibco, Cat.# 15140-122). A Caspase-Glo 3/7 assay kit (catalog number G8092; Promega, Madison, WI) was used to detect caspase-3 activity induced by Zika virus infection in human cells. The reagent mixture was reconstituted as described in the protocol from the manufacturer. Polystyrene tissue culture treated and PDL coated white plates were obtained from Greiner Bio-One (Monroe, NC). Cells were seeded in 384- or 1536-well assay plates and cultured at 37 C with 5% CO2 for 16 to 20 hours. The typical cell seeding density in the 1536-well plate assay is 250 cells/well in 3ul medium for SNB-19 cells in tissue culture treated plates. Compounds were added to cells and incubated for one hour before addition of ZIKV solution to cells (2 FFU/cell). After incubation at 37 C with 5% CO2 for 6 hours, the reagent mixture of Caspase-Glo 3/7 assay kit was added to each well, followed by incubation at room temperature for 30 minutes. The luminescence intensity of the assay plates was measured using a ViewLux plate reader (PerkinElmer). Data were normalized by using the cell-containing wells without ZIKV as a negative control (0% induction of caspase 3/7 activity) and wells containing ZIKV infected cells (Caspase-3 activity induced) as a positive control (100% induction of caspase 3 activity). The percentage inhibitions of the increased Caspase-3 activity by small molecule inhibitors were then calculated.
row,SMILES,outcome
1,C[N+](C)(C)CCO,inactive
2,Nc1cc(C(F)(F)F)ccc1S,inactive
3,CCC(=O)O[C@]1(C(=O)COC)[C@@H](C)C[C@H]2[C@@H]3CCC4=CC(=O)C=C[C@]4(C)C3(F)[C@@H](O)C[C@@]21C (stereo not given in full),inactive
4,C[C@@H](C1=C(CCN(C)C)Cc2ccccc21)c1ccccn1,inactive
5,Cc1cnc(NS(=O)(=O)c2ccc(N)cc2)nc1,inactive
6,CCCOc1ccc2c(c1)CC[C@@H]1[C@@H]2CC[C@]2(C)C(OC)CC[C@@H]12 (stereo not given in full),inactive
7,CN(C)CCOC(c1ccccc1)c1ccc(Br)cc1 (stereo not given),inactive
8,CO/N=C(/C(=O)N[C@@H]1C(=O)N2C(C(=O)O)=C(Cn3nnc(C)n3)CS[C@H]12)c1csc(N)n1,inactive
9,CCCCCOc1ccccc1/C(=C\SC)n1ccnc1,inactive
10,Nc1ccc(O)cc1,inactive
11,O=C(O)Cn1c(=O)n(Cc2ccc(Br)cc2F)c(=O)c2ccc(Cl)cc21,inactive
12,CCN(CC)CC(=O)OCC(=O)[C@@]1(O)CC[C@H]2[C@@H]3CCC4=CC(=O)CC[C@]4(C)[C@H]3[C@@H](O)C[C@@]21C,inactive
13,Cc1nc(N)nc(N)c1-c1ccc(Cl)c(Cl)c1,inactive
14,Cc1nc2n(c(=O)c1CCN1CCC(C(=O)c3ccc(F)cc3)CC1)CCS2,inactive
15,CCCCCCCCCCCC[N+](C)(C)Cc1ccccc1,inactive
16,CCc1cc2cc(OC)c(OC)cc2c(Cc2ccccc2)n1,inactive
17,CCOC(=O)C(=O)CCc1ccccc1,inactive
18,CC(=O)CC/C=C(\C)CC/C=C(\C)CC/C=C(\C)CCC=C(C)C,inactive
19,COC(=O)C1=C(C)NC(C)=C(C(=O)OCCc2ccc(N3CCN(C(c4ccccc4)c4ccccc4)CC3)cc2)C1c1cccc([N+](=O)[O-])c1 (stereo not given),inactive
20,O=C(CCCl)NCCc1ccccc1,inactive

row,SMILES,outcome
1,COc1cc2c(cc1OC)C(=O)CC2,inactive
2,CC(CC1c2ccccc2CCc2ccccc21)CN(C)C (stereo not given),inactive
3,Cc1ccc(Cl)c(OCC(O)CNC(C)(C)C)c1 (stereo not given),inactive
4,CSCC[C@H](NC(=O)[C@H](Cc1c[nH]c2ccccc12)NC(=O)CCNC(=O)OC(C)(C)C)C(=O)N[C@@H](CC(=O)O)C(=O)N[C@@H](Cc1ccccc1)C(N)=O,inactive
5,COCCc1ccccn1,inactive
6,Cc1cccc(C)c1NC(=O)c1cc(S(N)(=O)=O)c(Cl)cc1O,inactive
7,CN1Cc2cc(C(=O)N3CCC(C4CCNCC4)CC3)ccc2NC(CC(=O)O)C1=O (stereo not given),inactive
8,CN1CC[C@H](c2c(O)cc(O)c3c(=O)cc(-c4ccccc4Cl)oc23)[C@H](O)C1,inactive
9,O=C1CC2(CCCC2)CC(=O)N1,inactive
10,CNC[C@H](O)[C@@H](O)[C@H](O)[C@H](O)CO,inactive
11,C#CC(C)(CC)OC(=O)c1ccccc1C(=O)O (stereo not given),inactive
12,COC(=O)CCCCC(CCSS/C(CCO)=C(\C)N(C=O)Cc1cnc(C)nc1N)SC(C)=O (stereo not given),inactive
13,CC(C)C(=O)Nc1cccc(C2CN3CCSC3=N2)c1 (stereo not given),inactive
14,CCN1CCN(C(=O)N[C@@H](C(=O)N[C@@H]2C(=O)N3[C@@H]2SC(C)(C)[C@H]3C(=O)O)c2ccccc2)C(=O)C1=O,inactive
15,CC(CCc1ccc2c(c1)OCO2)NN (stereo not given),inactive
16,CC(C)(C)c1ccc(C(=O)CCCCl)cc1,inactive
17,CC1CC(=O)NN=C1c1ccc(NCC(C)(C)NCC(O)COc2cc(Cl)ccc2C#N)cc1 (stereo not given),inactive
18,Nc1c(NC/C=C\COc2cc(CN3CCCCC3)ccn2)c(=O)c1=O,inactive
19,Oc1ccc(CCNCCCCCCNCCc2ccccc2)cc1O,inactive
20,CCOC(=O)C(=O)c1csc(NC=O)n1,inactive
